Measured values: PubChem BioAssay (NCI)
About 83,000 compounds went through this panel and 20% of them were active in at least one assay; those are over-represented in the sample as a whole.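 Testing used 96-well plates and a 48-hour single-concentration exposure. Example: -40 means 40% of the starting cells died.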 Values without a mark were called inactive. Activity calls are given as the source filed them. Rule for the calls: active = growth percent below 10; inactive = the rest.

Columns and labels:
Experiment in all cases: NCI-60 one-dose screen, 48 h (100 = growth as untreated, 0 = no growth, -100 = all killed)
NCI-H460 lung = conditions: 10 µM unless noted
786-0 renal = conditions: 10 µM unless noted
DU-145 prostate = conditions: 10 µM unless noted
MDA-MB-231 breast = conditions: 10 µM unless noted
SF-268 CNS = conditions: 10 µM unless noted
SF-539 CNS = conditions: 10 µM unless noted
HCT-15 colon = conditions: 10 µM
HT29 colon = conditions: 10 µM unless noted
SNB-19 CNS = conditions: 10 µM unless noted
UACC-62 melanoma = conditions: 10 µM unless noted
SK-MEL-28 melanoma = conditions: 10 µM unless noted
SN12C renal = conditions: 10 µM unless noted
UO-31 renal = conditions: 10 µM unless noted
T-47D breast = conditions: 10 µM unless noted
MDA-MB-435 melanoma = conditions: 10 µM unless noted
SW-620 colon = conditions: 10 µM unless noted
MCF7 breast = conditions: 10 µM unless noted
KM12 colon = conditions: 10 µM unless noted
HL-60(TB) leukemia = conditions: 10 µM unless noted
TK-10 renal = conditions: 10 µM unless noted

## COP(=S)(OC)Oc1ccc(SC)c(C)c1
NCI-H460 lung
  growth: 110%
786-0 renal
  growth: 104%
DU-145 prostate
  growth: 111%
MDA-MB-231 breast
  growth: 113%
SF-268 CNS
  growth: 110%
SF-539 CNS
  growth: 94.4%
HCT-15 colon
  growth: 105%
HT29 colon
  growth: 103%
SNB-19 CNS
  growth: 109%
UACC-62 melanoma
  growth: 95.5%
SK-MEL-28 melanoma
  growth: 115%
SN12C renal
  growth: 100%
UO-31 renal
  growth: 80.2%
T-47D breast
  growth: 96.6%
MDA-MB-435 melanoma
  growth: 100%
SW-620 colon
  growth: 106%
MCF7 breast
  growth: 113%
KM12 colon
  growth: 105%

## C=CC(O)CN1CC1CC (stereo not given)
NCI-H460 lung
  growth: 100%
786-0 renal
  growth: 107%
DU-145 prostate
  growth: 108%
MDA-MB-231 breast
  growth: 113%
SF-268 CNS
  growth: 106%
SF-539 CNS
  growth: 98%
HCT-15 colon
  growth: 102%
SNB-19 CNS
  growth: 97.8%
UACC-62 melanoma
  growth: 92.6%
SK-MEL-28 melanoma
  growth: 105%
SN12C renal
  growth: 99%
UO-31 renal
  growth: 86.3%
HL-60(TB) leukemia
  growth: 101%
T-47D breast
  growth: 101%
MDA-MB-435 melanoma
  growth: 99.1%
SW-620 colon
  growth: 92%
MCF7 breast
  growth: 94.2%
KM12 colon
  growth: 106%

## CCOCC1(CCc2ccccc2)C(=O)NC(=S)NC1=O
NCI-H460 lung
  growth: 113%
786-0 renal
  growth: 102%
DU-145 prostate
  growth: 109%
MDA-MB-231 breast
  growth: 100%
SF-268 CNS
  growth: 102%
SF-539 CNS
  growth: 99.9%
HCT-15 colon
  growth: 107%
HT29 colon
  growth: 108%
SNB-19 CNS
  growth: 105%
UACC-62 melanoma
  growth: 104%
SK-MEL-28 melanoma
  growth: 117%
SN12C renal
  growth: 100%
UO-31 renal
  growth: 84%
TK-10 renal
  growth: 115%
HL-60(TB) leukemia
  growth: 99.4%
T-47D breast
  growth: 99.3%
MDA-MB-435 melanoma
  growth: 108%
SW-620 colon
  growth: 109%
MCF7 breast
  growth: 103%
KM12 colon
  growth: 110%

## CC(/C=N/N=C(N)N)=N/N=C(N)N
NCI-H460 lung
  growth: 66.2%
786-0 renal
  growth: 70.4%
DU-145 prostate
  growth: 93.9%
MDA-MB-231 breast
  growth: 102%
SF-268 CNS
  growth: 72.9%
SF-539 CNS
  growth: 73.9%
HCT-15 colon
  growth: 98%
HT29 colon
  growth: 91.8%
SNB-19 CNS
  growth: 87.3%
UACC-62 melanoma
  growth: 93.6%
SK-MEL-28 melanoma
  growth: 96.4%
SN12C renal
  growth: 94.9%
UO-31 renal
  growth: 69.9%
TK-10 renal
  growth: 74.2%
HL-60(TB) leukemia
  growth: 84.5%
T-47D breast
  growth: 60.1%
MDA-MB-435 melanoma
  growth: 100%
SW-620 colon
  growth: 98.5%
MCF7 breast
  growth: 98.1%
KM12 colon
  growth: 73.1%

## Cc1ccccc1O
NCI-H460 lung
  growth: 117%
786-0 renal
  growth: 105%
DU-145 prostate
  growth: 120%
MDA-MB-231 breast
  growth: 115%
SF-268 CNS
  growth: 109%
SF-539 CNS
  growth: 104%
HCT-15 colon
  growth: 106%
HT29 colon
  growth: 110%
SNB-19 CNS
  growth: 107%
UACC-62 melanoma
  growth: 107%
SK-MEL-28 melanoma
  growth: 111%
SN12C renal
  growth: 105%
UO-31 renal
  growth: 82.6%
TK-10 renal
  growth: 115%
HL-60(TB) leukemia
  growth: 110%
T-47D breast
  growth: 94.9%
MDA-MB-435 melanoma
  growth: 117%
SW-620 colon
  growth: 112%
MCF7 breast
  growth: 119%
KM12 colon
  growth: 106%

## COc1ccc(/C=C(/C(=O)N2CCCC2)c2cc(OC)c(OC)c(OC)c2)cc1N
NCI-H460 lung
  growth: 13.5%
786-0 renal
  growth: 24.5%
DU-145 prostate
  growth: 24.6%
MDA-MB-231 breast
  growth: 62%
SF-268 CNS
  growth: 47.5%
SF-539 CNS
  growth: 3.13% (active)
HCT-15 colon
  growth: 29.2%
HT29 colon
  growth: 9.12% (active)
SNB-19 CNS
  growth: 44.4%
UACC-62 melanoma
  growth: 41.5%
SK-MEL-28 melanoma
  growth: 60.9%
SN12C renal
  growth: 40.8%
UO-31 renal
  growth: 51.7%
TK-10 renal
  growth: 75.3%
HL-60(TB) leukemia
  growth: -11.9% (active)
T-47D breast
  growth: 37.8%
MDA-MB-435 melanoma
  growth: -39.8% (active)
SW-620 colon
  growth: 25.6%
MCF7 breast
  growth: 14.2%
KM12 colon
  growth: 14.8%

## CC(=O)C1CCC2C3CC=C4CC(OC(=O)Cc5ccc(N(CCCl)CCCl)cc5)CCC4(C)C3CCC12C (stereo not given)
NCI-H460 lung
  growth: 101%
DU-145 prostate
  growth: 86%
MDA-MB-231 breast
  growth: 112%
SF-268 CNS
  growth: 93.7%
SF-539 CNS
  growth: 79.5%
HCT-15 colon
  growth: 99.5%
HT29 colon
  growth: 83.2%
SNB-19 CNS
  growth: 93.4%
UACC-62 melanoma
  growth: 91.4%
SK-MEL-28 melanoma
  growth: 107%
SN12C renal
  growth: 96.6%
UO-31 renal
  growth: 109%
TK-10 renal
  growth: 113%
HL-60(TB) leukemia
  growth: 101%
T-47D breast
  growth: 105%
MDA-MB-435 melanoma
  growth: 111%
SW-620 colon
  growth: 101%
MCF7 breast
  growth: 106%
KM12 colon
  growth: 106%

## C[C@]12CCC(=O)CC1CC[C@@H]1C2CC[C@@]2(C)C1CC[C@@H]2OC(=O)CC[Se][Se]CCC(=O)O[C@H]1CCC2[C@@H]3CCC4CC(=O)CC[C@]4(C)C3CC[C@@]21C (stereo not given in full)
NCI-H460 lung
  growth: 95.9%
786-0 renal
  growth: 107%
DU-145 prostate
  growth: 110%
MDA-MB-231 breast
  growth: 94.3%
SF-268 CNS
  growth: 94.1%
SF-539 CNS
  growth: 103%
HCT-15 colon
  growth: 97.4%
HT29 colon
  growth: 83.1%
SNB-19 CNS
  growth: 76.7%
UACC-62 melanoma
  growth: 88.5%
SK-MEL-28 melanoma
  growth: 98.9%
SN12C renal
  growth: 103%
UO-31 renal
  growth: 90.5%
TK-10 renal
  growth: 77.4%
HL-60(TB) leukemia
  growth: 9.16% (active)
T-47D breast
  growth: 86.5%
MDA-MB-435 melanoma
  growth: 88.5%
SW-620 colon
  growth: 122%
MCF7 breast
  growth: 80.8%
KM12 colon
  growth: 103%
